# Results taken from ChEMBL document CHEMBL3988442, “University of Dundee, Small-Polar-MMV Screening Library” (2021).
# The whole screen tested about 48,000 compounds, of which about 13,000 (27%) showed an effect of 50% or more. Some of the results follow.
# Test system: Wolbachia pipientis
# Test: Anti-Wolbachia Cell-Based Screen
# Format: functional
# Design: scale not given: in the data most compounds retested in dose-response had high values
# Conditions: 5 µM
row,Structure (SMILES),Percent Effect
1,CC(C)(C)OC(=O)N1CC(CC(=O)NCc2ccsc2)C1,-134.2%
2,CCOc1ccc(C#N)cc1NCC(=O)NC(=O)NC,104.9%
3,Cn1ccnc1CN1CCOC[C@H]1c1nc(C(C)(C)C)co1,-3.783%
4,COC(=O)c1cccc(C(=O)N(C)Cc2cccc(F)c2)c1,85.67%
5,C=C(C)COCCNC(=O)N1CCc2c(cccc2OC)C1,-14.6%
6,COc1cc(Cl)c(C)cc1NC(=O)CNc1ccn(CC(N)=O)n1,-71.24%
7,CCN1CCC12CCN(C(=O)c1ccsc1)C2.O=C(O)C(F)(F)F (stereo not drawn),-5.276%
8,CSCc1ccc(C(=O)N2CCN(CC(C)O)CC2)cc1 (stereo not drawn),99.74%
9,CCNC(=O)N(C)C(c1cccnc1)C(C)C (stereo not drawn),-2.757%
10,CC(C)N(CC(N)=O)Cc1csc(-c2ncccn2)n1,8.567%
11,CN1CCC2(Cc3ccccc3CN(C(=O)CCN)C2)C1 (stereo not drawn),104.1%
12,COCCN(Cc1ccncc1)C(=O)CCSCc1ccc(F)cc1,-3.369%
13,CNS(=O)(=O)c1cccc(C(C)NCc2ccccc2)c1 (stereo not drawn),-4.826%
14,Cc1cccc(O[C@H]2COCCN(C3CCC3)C2)n1,0.8237%
15,O=C(COCC1CCCO1)N(Cc1cccnc1)c1ccc(F)cc1 (stereo not drawn),100.3%
16,Cc1nc(N2CCCC2)nc2c1CCN(Cc1ccsc1)CC2.O=C(O)C(F)(F)F,4.858%
17,O=S1(=O)NC(c2ccnc(N3CCOCC3)n2)=Nc2ccccc21,140.3%
18,CCOC(=O)C1CCN(C(=O)CN2CCCC2Cc2ccccc2)CC1 (stereo not drawn),-0.766%
19,O=C(O)c1cnc(OCC2CC2)c(Cl)c1,-32.81%
20,Cc1ccc(CN2C[C@H](NC(=O)c3nccn3C)[C@H]3OCCC[C@H]32)o1,104.4%
21,CO[C@@H]1CC[C@H]2[C@H]1OCCN2C(=O)c1ccco1,-5.889%
22,CN1C(=O)C(c2ccccc2)CC12CCN(CCN)CC2 (stereo not drawn),-103.7%
23,CC(=O)NCCNC(=O)c1sc(-c2ccc(Cl)s2)nc1C,-4.935%

row,Structure (SMILES),Percent Effect
1,CCC(CC)NC(=O)Cn1nc(C)nc1-c1ccccc1,0.4964%
2,CC(C(=O)N1CCCN(c2ccc(C#N)cc2)CC1)n1cccn1 (stereo not drawn),143.8%
3,CCN(Cc1noc(CC(C)C)n1)Cc1ccccc1Cl,16.12%
4,O=C(CCN1CCCCO1)NCCSc1cnn[nH]1,-10.06%
5,N#CCCNC(=O)CN1CC(n2cccn2)C1,139.2%
6,CC(C)CC(=O)N1CC[C@@H]2[C@H](CC1)N(S(C)(=O)=O)CCS2(=O)=O,1.552%
7,Cc1nccc(C(=O)N2CCCN(Cc3cnn(C(C)C)c3)CC2)n1,5.245%
8,COCC1N(C(=O)Nc2ccccc2)[C@H]2CC[C@]1(O)CC2 (stereo partly drawn),103.1%
9,C1CN(c2nc(C3CC3)ns2)CCS1,2.674%
10,c1n[nH]cc1CCCN1CCC(OC2CCCCC2)CC1,7.391%
11,CCCN1CCCN(c2ncccc2C(=O)N2CCCCC2)CC1,6.513%
12,Cc1cc(N2CCCC(N(C)C)C2)n2nc(C)cc2n1 (stereo not drawn),4.471%
13,CC(C)CCNc1nnc(C(C)C)s1,-2.433%
14,CC(SCCC(=O)NC(N)=O)c1ccc(F)cc1F (stereo not drawn),-2.178%
15,Cn1cnnc1C1CCCN(C(=O)c2cc(C3CC3)on2)C1 (stereo not drawn),107.9%
16,Cc1cc(C(=O)NCCC(C)C)ccc1NS(C)(=O)=O,2.329%
17,CCc1nnc(SC2CCN(c3ccccc3F)C2=O)n1C (stereo not drawn),-9.884%
18,CCCC(=O)NCC(=O)NC1CC(C)(C)Cc2oc(C)cc21 (stereo not drawn),-3.424%
19,Cc1ncnc2c1CCN(C(=O)c1cnccn1)CC2,1.422%
20,CCCS(=O)(=O)N1CC[C@H]2OCC[C@@]2(c2nnc(C)o2)C1,-9.465%
21,CSc1[nH]nc(NC(=O)c2cccnc2)c1C#N,127.6%
22,CSCCCN1CCn2nc(CNC(C)=O)cc2C1,-21.5%
23,O=C(C1CCC1)N1CCO[C@H]2[C@H](OCCCn3cccn3)CC[C@@H]21.O=C(O)C(F)(F)F,102.2%

row,Structure (SMILES),Percent Effect
1,O=C(NC1CCCC1)NC1CCc2[nH]c(=O)ccc2C1 (stereo not drawn),2.289%
2,CCc1nc(C2CCCN(C(=O)c3ccc(O)nc3)C2)no1 (stereo not drawn),94.4%
3,Cc1cccc(CNC(=O)Nc2ccc3c(c2)CCCC(=O)N3)c1,-8.181%
4,CCCc1nnsc1C(=O)NCC1CCN(C(=O)c2ccncc2)CC1,2.794%
5,Cn1cc(N2C[C@@H]3CN(S(=O)(=O)C4CC4)C[C@@H]3C2=O)cn1,-1.09%
6,CC(C)CC(C)NC1CCN(c2ccc(-c3cscn3)cc2)CC1 (stereo not drawn),3.924%
7,CCc1nc(CCNc2ncccc2S(N)(=O)=O)sc1C,-14.32%
8,COc1ncccc1NC(=O)N(CC(C)C)C1CC1,114.6%
9,COCC(=O)N1CCCC1c1cc(N2CCN(C(C)=O)CC2)cc(C)n1 (stereo not drawn),110.9%
10,CCC(C)(C)NC(=O)C[S+]([O-])Cc1csc(C2CCCC2)n1 (stereo not drawn),-6.862%
11,Cc1cc(N2CCCC(O)(CN(C)C(=O)CCN)C2)c2cnccc2n1 (stereo not drawn),91.76%
12,CC(C)n1nc(Cn2cccn2)c2c1CN(C1CCOC1)C2.O=C(O)C(F)(F)F (stereo not drawn),-7.587%
13,Cn1nccc1C(=O)N1C[C@@H]2CN(S(C)(=O)=O)CCO[C@@H]2C1,115.5%
14,O=C(NCC(O)CN1CCc2ccccc2C1)Nc1cccnc1 (stereo not drawn),1.395%
15,CNc1cc(C)nc(C2COCCN2Cc2csc(C)n2)n1 (stereo not drawn),118.8%
16,CC(C)N1CCc2c(CNC(=O)c3nccn3C)cncc2C1.Cl.Cl.Cl,1.546%
17,COC(=O)c1c(Cl)c(C)nc2onc(C)c12,101.9%
18,CC(NC(=O)CSCC#N)c1cccc(NC(=O)c2ccccc2)c1 (stereo not drawn),1.227%
19,O=C(CCc1ccc(F)cc1)NS(=O)(=O)c1ccc2c(c1)OCCO2,-1.397%
20,CC(C)(C)n1ncc2c(=O)n(CC(=O)NCc3ccco3)cnc21,3.142%
21,NC(=O)c1cc(C2CCCN(C(=O)CCc3cccs3)C2)n[nH]1 (stereo not drawn),95.12%
22,O=C(NCCNC(=O)C1Cc2cc(F)ccc2O1)C1CCCCC1 (stereo not drawn),14.96%
